Results filed as inconclusive are left out. Calls of active or inactive are those of the source. Unless noted, the call rests on the fitted dose curve.

Assay [1] is described as follows: qHTS assay for small molecule agonists of retinoid X receptor alpha signaling (AID 588544).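 On activation: 0% = DMSO basal wells and 100% = reference agonist.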 The conditions noted are these: HEK293T RXRa-UAS-bla, beta-lactamase reporter, 18 h; 530 nm emission. (In qHTS, concentration-response curves come from the screen itself.)
Assay [2] deals with Retinoic acid receptor RXR-alpha (Homo sapiens) (UniProt P19793). The description is as above. The conditions noted are these: HEK293T RXRa-UAS-bla, beta-lactamase reporter, 18 h; series mostly up to 76.7 µM.
Retinoic acid receptor RXR-alpha (Homo sapiens), sequence (P19793 whole entry, looked up): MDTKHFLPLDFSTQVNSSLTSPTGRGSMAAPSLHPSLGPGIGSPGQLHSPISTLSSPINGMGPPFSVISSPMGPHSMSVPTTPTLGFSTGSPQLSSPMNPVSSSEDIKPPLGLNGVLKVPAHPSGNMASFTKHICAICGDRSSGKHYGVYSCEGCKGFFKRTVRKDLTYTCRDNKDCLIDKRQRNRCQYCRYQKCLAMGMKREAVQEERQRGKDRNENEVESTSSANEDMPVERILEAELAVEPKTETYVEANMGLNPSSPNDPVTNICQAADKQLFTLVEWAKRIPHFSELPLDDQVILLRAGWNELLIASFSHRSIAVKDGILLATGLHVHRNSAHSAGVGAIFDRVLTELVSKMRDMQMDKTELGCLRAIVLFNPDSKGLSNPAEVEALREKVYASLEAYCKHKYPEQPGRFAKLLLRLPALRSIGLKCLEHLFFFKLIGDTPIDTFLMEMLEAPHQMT
Assay [3] addresses Thyroid hormone receptor beta (Homo sapiens) (UniProt P10828). The assay is described as follows: qHTS assay for small molecule agonists of thyroid hormone receptor beta signaling (AID 588545).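 Further: 0% = DMSO only and 100% = 10 nM T3.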 The note with it: TR-UAS-bla GripTite HEK 293, beta-lactamase ratio, agonist mode, 18 h, percent of T3 response, DMSO as zero; series mostly up to 76.7 µM. The method, boiled down:
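TR-UAS-bla-GripTite HEK 293 cells in medium with 2% charcoal/dextran FBS, 0.1 mM NEAA and 1 mM sodium pyruvate were treated with titrated compounds for 18 hrs at 37 C. Beta-lactamase reporter was read with CCF4 dye (ex 405, em 460/530 nm); EC50 from Hill fits.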

The nature of assay [4]: qHTS assay for small molecule antagonists of retinoid X receptor alpha signaling (AID 588546; active means well fitted inhibition curve with a large enough effect in the signal ratio, with a control signal flat, not every such curve was filed as active; the % refers to the signal ratio;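 further: cells stimulated with 9-cis-retinoic acid as agonist; on the % scale 0 is the no-effect control and ±100 the full control effect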). The note with it: HEK293T RXRa-UAS-bla, beta-lactamase ratio, antagonist mode; measured here: W530 green channel, cytotoxicity proxy. The method, boiled down:
(§1)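 Beta-lactamase reporter inhibition, read as CCF4 fluorescence ratio (ex 405, em 460/530 nm) after 2 h at RT. HEK293T UAS-bla cells, 2500/well, were stimulated with 9-cis-RA at 500 or 100 nM final alongside test compound for 18 h at 37 C.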

In assay [5] the target is Retinoic acid receptor RXR-alpha (Homo sapiens) (UniProt P19793). Described as above. The note with it: HEK293T RXRa-UAS-bla, beta-lactamase ratio, antagonist mode. An outline of the steps: as §1
The target of assay [6] is Thyroid hormone receptor beta (Homo sapiens) (UniProt P10828). The assay is described as follows: qHTS assay for small molecule antagonists of thyroid hormone receptor beta signaling (AID 588547; active means well fitted inhibition curve with a large enough effect in the signal ratio, with a control signal flat, not every such curve was filed as active; the % refers to the signal ratio;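 further: cells stimulated with 0.4 nM T3 agonist during compound exposure; on the % scale 0 is the no-effect control and ±100 the full control effect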). The conditions noted are these: TR-UAS-bla HEK293, beta-lactamase ratio, antagonist mode, 18 h. The method, boiled down:
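TR-UAS-bla GripTite HEK293 cells in 2% charcoal/dextran FBS medium were preincubated 4 h at 37 C, given compound (0.59 nM to 92 uM) plus 0.4 nM T3 (final) for 18 h, then CCF4 for 2 h at RT; Hill fit gave IC50.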

Assay [7] is described as follows: qHTS assay for small molecule agonists of the antioxidant response element (ARE) signaling pathway (AID 651741; active means well fitted activation curve with a large enough effect in the signal ratio; the % refers to the signal ratio; further: % of control where 0% means no effect). The note with it: HepG2 ARE-bla reporter, beta-lactamase FRET ratio, 16 h; series mostly up to 96 µM. An outline of the steps: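 Compounds in DMSO are pinned onto HepG2 ARE-bla cells (2,000/well) that were preincubated 5 h; plates stay 16 h at 37 C, then beta-lactamase activity is detected with LiveBLAzer B/G substrate by fluorescence.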

Assay [8] in a line: qHTS assay for small molecule activators of the p53 signaling pathway (AID 651743; active means well fitted activation curve with a large enough effect in the signal ratio, not every such curve was filed as active; the % refers to the signal ratio; further: % of control where 0% means no effect). The conditions noted are these: HCT-116 p53RE-bla, beta-lactamase FRET ratio, 16 h; stronger effect = higher value. An outline of the steps:
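Cell-based beta-lactamase reporter (p53 response elements, HCT-116 background). After a 5-hour preincubation, cells received compound for 16 hours at 37 C; substrate development ran 2 hours at room temperature.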

A short description of assay [9]: qHTS assay for small molecule disruptors of the mitochondrial membrane potential - 1 hr assay (AID 651754). Further: on the % scale 0 is the no-effect control and ±100 the full control effect; nearly all actives have a fitted effect of over 35% in size. The note with it: series mostly up to 92.2 µM. An outline of the steps:
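HepG2, 2,000 cells/well, overnight attachment; cpd or DMSO 1 hr, 37C/5% CO2; Mito-MPS dye 30 min, 37C; fluorescence monomer (490/535) and aggregate (540/590).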

Assay [10] concerns the target Tumor necrosis factor (Homo sapiens) (UniProt P01375). The assay is described as follows: qHTS assay to identify small molecules that stimulate Tumor Necrosis Factor-alpha (TNF-alpha) secretion (AID 651757; active means well fitted curve in the direction sought with a large enough effect in the signal ratio; the % refers to the signal ratio; further: 0% is about no effect). The note with it: Human cells, HTRF 665/615 ratio; series mostly up to 92.2 µM. An outline of the steps: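 Read-out is HTRF, a TR-FRET sandwich of cryptate- and XL665-labeled anti-TNF-alpha antibodies detecting cytokine secreted by THP-1 cells. Cells had been incubated with test compounds at 37 C for 17 hrs beforehand.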

Assay [11] is described as follows: qHTS assay to identify small molecules that stimulate interleukin-8 (IL-8) secretion (AID 651758; active means well fitted activation curve with a large enough effect in the signal ratio; the % refers to the signal ratio; further: 0% is about no effect). The conditions noted are these: HTRF ratio (665/615); series mostly up to 92.2 µM. The method, boiled down: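 THP-1, 2000 cells/well; cpd 16 h, 37 C; add cryptate + XL665 anti-IL-8 Abs; RT 1-3 h; TR-FRET read.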
Assay [12] is described as follows: qHTS assay for environmental chemicals that activate the Aryl hydrocarbon Receptor (AhR) signaling pathway (AID 651777; active means well fitted curve in the direction sought with a large enough effect; an effect the other way counts as inactive or inconclusive; further: % of control where 0% means no effect; nearly all actives have a fitted effect of over 15% in size). The conditions noted are these: 1A2-DRE human hepatoma cells, luciferase, 24 h; activation: stronger effect = higher value. An outline of the steps:
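AhR activation is scored as a rise in luciferase from a stable DRE–CYP1A2 promoter construct in human hepatoma cells. Treatment lasts 24 hr at 37 C; detection uses One-Glo after 30 min at room temperature.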

Assay [13] has as its target Peroxisome proliferator-activated receptor alpha (Homo sapiens) (UniProt Q07869). Put plainly: qHTS assay for small molecule agonists of the peroxisome proliferator-activated receptor alpha (PPARalpha) signaling pathway (AID 651778; active means well fitted curve in the direction sought with a large enough effect; an effect the other way counts as inactive or inconclusive; further: % of control where 0% means no effect). The note with it: PathHunter PPARalpha complementation, chemiluminescence, 6 h; stronger effect = higher value. The method, boiled down:
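Cells plated at 2,000/well and held overnight at 37 C, 5% CO2, then compound added by pin tool for 6 hr; after PathHunter detection reagent and 60 min at room temperature, chemiluminescence from enzyme complementation was read.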

Assay [14] in a line: qHTS assay for small molecule agonists of the antioxidant response element (ARE) signaling pathway measured by Nrf2-dependant transcriptional activity (AID 720636; active means well fitted curve in the direction sought with a large enough effect in the repeat runs; an effect the other way counts as inactive or inconclusive;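 further: HepG2 cells with an ARE-driven luciferase reporter; % of control where 0% means no effect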). The note with it: ARE-luc HepG2, Nrf2 luciferase reporter, 16 h; series mostly up to 92.4 µM. The method, boiled down:
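First, ARE-luc HepG2 cells attached for 6 hr at 37 C in 1% dialyzed FBS medium. Next, compound or DMSO was added and incubated 16 hr. Finally, ONE-Glo reagent was added and luminescence measured after 30 min.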

A short description of assay [15]: qHTS assay for small molecule antagonists of the retinoid-related orphan receptor gamma (ROR-gamma) signaling pathway - cell viability counter screen (AID 720652; active means well fitted curve in the direction sought with a large enough effect in the repeat runs; an effect the other way counts as inactive or inconclusive;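 further: compound exposure lasted 16 hr before ATP read; on the % scale 0 is the no-effect control and ±100 the full control effect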). The note with it: RORgamma reporter cell line viability counter screen; series mostly up to 92.2 µM. An outline of the steps: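 Luminescence from CellTiter-Glo after 30 min at room temperature reported cellular ATP as the cytotoxicity measure. Cells were the CHO reporter line with doxycycline-induced ROR-gamma expression, exposed to compound for 16 hr at 37 C.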

Assay [16] in a line: qHTS assay for small molecule agonists of the antioxidant response element (ARE) signaling pathway measured by Nrf2-dependant transcriptional activity - cell viability counter screen (AID 720653; active means well fitted curve in the direction sought with a large enough effect in the repeat runs; an effect the other way counts as inactive or inconclusive; further: on the % scale 0 is the no-effect control and ±100 the full control effect). The conditions noted are these: ARE-bla HepG2 viability, CellTiter-Glo ATP luminescence, 16 h; stronger effect = lower value. An outline of the steps:
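ARE-bla HepG2 cells (2,000/well) rested 5 hrs at 37C/5% CO2, then exposed to compounds in DMSO for 16 hrs. Viability was read in the same wells as intracellular ATP by luminescence, 30 min at room temperature after reagent addition.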

Assay [17] has as its target Voltage-gated inwardly rectifying potassium channel KCNH2 (Homo sapiens) (UniProt Q12809). Put plainly: qHTS Assay for Small Molecule Inhibitors of the Human hERG Channel Activity (AID 588834; active means well fitted curve in the direction sought with a large enough effect; an effect the other way counts as inactive or inconclusive;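 further: top concentration of the series differs between compounds; on the % scale 0 is the no-effect control and ±100 the full control effect; lower thallium flux fluorescence means stronger hERG block; nearly all actives have a fitted effect of over 50% in size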). The conditions noted are these: U2OS BacMam hERG, FluxOR thallium flux fluorescence; series mostly up to 92.2 µM. The method, boiled down: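 Concentration-response qHTS measuring drop in thallium-sensitive dye signal. U2OS cells carrying BacMam hERG; compound exposure ~10 min, then stimulation buffer and 2 min read at 1 sec intervals.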

Assay [18] in a line: qHTS assay for small molecule disruptors of the mitochondrial membrane potential - 5 hr assay (AID 651755). Further: on the % scale 0 is the no-effect control and ±100 the full control effect; nearly all actives have a fitted effect of over 40% in size. The note with it: JC-1-type ratio dye; series mostly up to 92.2 µM. The method, boiled down:
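HepG2 cells, attached overnight at 37C, were exposed to compound or DMSO for 5 hr at 37C, 5% CO2. Mito-MPS dye was then added for 30 min, and fluorescence read at 490/535 nm (monomers) and 540/590 nm (aggregates).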

Assay [19] in a line: qHTS assay for small molecule activators of the nuclear factor-kappa B (NF-kB) signaling pathway (AID 651749; active means well fitted activation curve with a large enough effect in the signal ratio; the % refers to the signal ratio; further: % of control where 0% means no effect). The note with it: NF-kB-bla ME-180 cells, beta-lactamase FRET ratio, 16 h; stronger effect = higher value. An outline of the steps: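 Screening used 2,000 ME-180 reporter cells per well exposed to pinned compound (23 nL) or DMSO; after 16 hr at 37C, beta-lactamase expression under NF-kB control was assessed through FRET.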

For assay [20], the target named is Nuclear receptor ROR-gamma (Homo sapiens) (UniProt P51449). Put plainly: qHTS assay for small molecule antagonists of the retinoid-related orphan receptor gamma (ROR-gamma) signaling pathway (AID 651802; active means well fitted curve in the direction sought with a large enough effect; an effect the other way counts as inactive or inconclusive;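 further: luciferase reporter luminescence driven by ROR response element; on the % scale 0 is the no-effect control and ±100 the full control effect; nearly all actives have a fitted effect of over 60% in size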). The conditions noted are these: ROR-gamma antagonist cell reporter assay; series mostly up to 92.2 µM. The method, boiled down: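 CHO, TET-inducible ROR + RORE-LUC reporter, 1536-well qHTS. Compound pinned, doxycycline added, 16hr 37C/5% CO2. ONE-Glo, 30 min RT, luminescence; signal drop scored as antagonism.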
Nuclear receptor ROR-gamma (Homo sapiens), sequence (P51449 whole entry, looked up): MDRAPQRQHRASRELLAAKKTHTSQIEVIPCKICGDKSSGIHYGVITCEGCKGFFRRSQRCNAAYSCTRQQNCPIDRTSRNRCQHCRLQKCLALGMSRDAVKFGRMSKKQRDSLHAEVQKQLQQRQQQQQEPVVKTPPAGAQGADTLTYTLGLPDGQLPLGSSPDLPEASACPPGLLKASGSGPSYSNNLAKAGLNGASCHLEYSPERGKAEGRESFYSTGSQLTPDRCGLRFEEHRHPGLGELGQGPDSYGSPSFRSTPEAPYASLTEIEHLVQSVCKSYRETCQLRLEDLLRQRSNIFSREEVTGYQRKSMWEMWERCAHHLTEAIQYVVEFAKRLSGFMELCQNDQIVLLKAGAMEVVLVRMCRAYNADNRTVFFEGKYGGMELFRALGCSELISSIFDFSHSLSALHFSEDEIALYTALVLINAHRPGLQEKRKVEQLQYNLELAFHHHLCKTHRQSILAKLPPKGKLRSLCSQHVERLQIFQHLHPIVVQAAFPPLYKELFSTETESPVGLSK

Peroxisome proliferator-activated receptor alpha (Homo sapiens), sequence (Q07869 whole entry, looked up): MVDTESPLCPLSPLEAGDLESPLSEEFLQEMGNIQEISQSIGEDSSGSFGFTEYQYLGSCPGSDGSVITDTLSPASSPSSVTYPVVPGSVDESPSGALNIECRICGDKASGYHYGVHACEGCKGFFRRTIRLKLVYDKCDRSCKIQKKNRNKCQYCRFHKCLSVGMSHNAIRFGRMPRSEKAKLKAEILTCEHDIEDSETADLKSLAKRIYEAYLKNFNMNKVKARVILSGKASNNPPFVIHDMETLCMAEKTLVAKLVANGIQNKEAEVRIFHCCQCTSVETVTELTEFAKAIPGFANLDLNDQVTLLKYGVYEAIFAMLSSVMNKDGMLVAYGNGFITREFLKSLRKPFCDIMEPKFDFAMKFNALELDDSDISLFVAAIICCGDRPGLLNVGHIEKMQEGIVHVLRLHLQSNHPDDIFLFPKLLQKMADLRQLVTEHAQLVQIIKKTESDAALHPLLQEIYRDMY
Tumor necrosis factor (Homo sapiens), sequence (P01375 whole entry, looked up): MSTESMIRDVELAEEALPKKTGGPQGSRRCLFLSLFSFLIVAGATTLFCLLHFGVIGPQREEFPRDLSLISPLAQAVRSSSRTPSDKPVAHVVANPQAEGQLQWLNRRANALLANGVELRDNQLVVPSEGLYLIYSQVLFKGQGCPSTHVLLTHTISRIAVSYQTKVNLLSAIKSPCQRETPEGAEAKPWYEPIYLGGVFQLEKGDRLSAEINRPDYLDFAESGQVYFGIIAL
Thyroid hormone receptor beta (Homo sapiens), sequence (P10828 whole entry, looked up): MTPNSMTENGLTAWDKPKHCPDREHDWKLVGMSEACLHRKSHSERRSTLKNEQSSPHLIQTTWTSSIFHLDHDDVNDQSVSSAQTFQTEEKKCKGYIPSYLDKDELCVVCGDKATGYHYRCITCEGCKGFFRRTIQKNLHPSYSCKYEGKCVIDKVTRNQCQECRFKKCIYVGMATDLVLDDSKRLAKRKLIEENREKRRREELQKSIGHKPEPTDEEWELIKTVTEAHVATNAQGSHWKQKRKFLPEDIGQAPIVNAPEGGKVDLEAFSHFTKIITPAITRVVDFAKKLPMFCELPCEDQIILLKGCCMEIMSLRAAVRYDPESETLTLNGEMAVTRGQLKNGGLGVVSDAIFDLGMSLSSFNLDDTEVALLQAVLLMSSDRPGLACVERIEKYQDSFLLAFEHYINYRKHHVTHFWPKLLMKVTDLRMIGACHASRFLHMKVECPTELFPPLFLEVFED
Voltage-gated inwardly rectifying potassium channel KCNH2 (Homo sapiens), sequence (Q12809 whole entry, looked up): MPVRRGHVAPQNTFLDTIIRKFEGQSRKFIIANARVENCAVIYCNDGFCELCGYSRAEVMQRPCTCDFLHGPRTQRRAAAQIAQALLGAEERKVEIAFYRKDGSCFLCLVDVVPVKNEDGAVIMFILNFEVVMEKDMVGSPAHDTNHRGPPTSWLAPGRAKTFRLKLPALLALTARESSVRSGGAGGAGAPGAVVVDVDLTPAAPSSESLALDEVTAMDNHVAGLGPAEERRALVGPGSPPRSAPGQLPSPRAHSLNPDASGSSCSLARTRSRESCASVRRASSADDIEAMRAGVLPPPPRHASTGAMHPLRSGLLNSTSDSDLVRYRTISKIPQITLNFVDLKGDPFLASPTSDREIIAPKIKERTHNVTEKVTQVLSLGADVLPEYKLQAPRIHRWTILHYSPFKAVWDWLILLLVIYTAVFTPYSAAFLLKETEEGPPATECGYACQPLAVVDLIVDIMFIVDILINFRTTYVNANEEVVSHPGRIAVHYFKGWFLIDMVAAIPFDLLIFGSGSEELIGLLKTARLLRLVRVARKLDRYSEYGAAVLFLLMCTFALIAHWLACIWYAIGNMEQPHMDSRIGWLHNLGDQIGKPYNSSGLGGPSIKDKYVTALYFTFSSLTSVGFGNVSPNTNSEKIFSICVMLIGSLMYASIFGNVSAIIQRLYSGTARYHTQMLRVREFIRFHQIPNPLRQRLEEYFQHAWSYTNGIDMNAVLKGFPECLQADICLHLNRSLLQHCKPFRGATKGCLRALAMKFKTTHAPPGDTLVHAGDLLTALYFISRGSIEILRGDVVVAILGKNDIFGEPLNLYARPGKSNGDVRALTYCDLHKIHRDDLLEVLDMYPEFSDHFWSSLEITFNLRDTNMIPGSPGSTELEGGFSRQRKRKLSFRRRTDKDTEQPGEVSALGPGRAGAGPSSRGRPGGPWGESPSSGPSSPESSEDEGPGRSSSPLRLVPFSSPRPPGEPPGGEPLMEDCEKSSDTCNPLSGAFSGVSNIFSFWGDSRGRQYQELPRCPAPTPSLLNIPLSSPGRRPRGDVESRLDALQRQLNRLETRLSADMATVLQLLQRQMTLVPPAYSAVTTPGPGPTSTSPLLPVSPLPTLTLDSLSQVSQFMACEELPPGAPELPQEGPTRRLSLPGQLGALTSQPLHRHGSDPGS

As to `Cc1cc(C(=O)O)ccc1[N+](=O)[O-]`, the max response was -3.52% in assay [1]; -3.81% in [4]; 36.9% (inactive) in assay [5]; -0.276% (inactive) in assay [13]; -1.45% (inactive) in assay [16]. Besides, the molecule was called inactive in assay [2], in assay [3] and in [14]. The activity change % (negative = inhibition) in [6] was 7.48% (inactive). For the same molecule, the Potency result in [7], in assay [9], in [10], in [11] and in [15] was “inactive” each time. The results for the activation in assay [8] and in [12] were -0.415% (inactive) and 1.35% (inactive), respectively.

`Cc1cccc(C)c1`: the max response in assay [1] was -8.44%; in assay [4] it was -8.63%; in assay [5], -1.87% (inactive); in assay [13], 1.06% (inactive); in assay [16] it was 7.38% (inactive). Besides, the call in assay [2], in assay [3] and in assay [14] was inactive. Further, the activity change % (negative = inhibition) in [6] was 21.6% (inactive). Besides, the Potency entry in assay [17], in assay [9], in assay [18], in assay [10], in [11] and in assay [15] was “inactive” each time. The activation in assay [12] is 0.25% (inactive).

For `Cc1cc([N+](=O)[O-])ccc1N`, the max response is -1.24% in [1], -8.79% in assay [4], 2.58% (inactive) in assay [5] and -7.44% (inactive) in [13]. Besides, the molecule was called inactive in assay [2] and in assay [3]. Also, the activity change % (negative = inhibition) in assay [6] is -9.22% (inactive). Further, the figures for the activation in assay [8] and in assay [19] were -4.49% (inactive) and -0.648% (inactive), respectively. In addition, the Potency result in assay [9], in assay [10] and in assay [15] was “inactive” throughout.

With `OC(CCl)CCl`, the max response is -16.7% in assay [1]; -12.4% in assay [4]; -2.39% (inactive) in assay [5]; -0.528% (inactive) in assay [13]; 16.1% (inactive) in assay [16]. Besides, the call in assay [2], in [3] and in assay [14] was inactive. Also, the activity change % (negative = inhibition) in assay [6] is 2.68% (inactive). Further, the Potency entry in assay [7], in assay [9], in assay [18], in assay [10], in assay [20] and in assay [15] was “inactive” in each case. The activation is -1.36% (inactive) in assay [8], 1.2% (inactive) in [19] and 0.26% (inactive) in assay [12].

For `CCOC(=O)OCC`, the max response is -14.7% in assay [1], 10.9% in assay [4], -0.211% (inactive) in assay [5] and 3.76% (inactive) in assay [13]. Moreover, the result in [2], in [3] and in [14] was inactive. Besides, the activity change % (negative = inhibition) in assay [6] is 5.41% (inactive). The Potency result in assay [7], in [10], in assay [11] and in [15] was “inactive” throughout. Moreover, the activation was -0.0369% (inactive) in [19] and 0.303% (inactive) in assay [12].

On to `O=C(Cl)c1c(Cl)cccc1Cl`, for which the max response in [1] is -8.14%; in [4], -4.7%; in [5] it was 4.97% (inactive); in assay [13], -3.46% (inactive); in [16], 10.8% (inactive). Also, the call in [2], in assay [3] and in assay [14] was inactive. The activity change % (negative = inhibition) in [6] is -15.6% (inactive). The Potency entry in assay [17], in assay [9], in assay [18], in [10], in [20] and in assay [15] was “inactive” throughout.

Consider `CC(C)c1ccccc1`, for which the max response in assay [1] was -7.95%; in assay [4], 7.79%; in assay [5], 6.96% (inactive); in assay [13], 3.38% (inactive); in [16] it was -7.17% (inactive). The outcome in assay [2], in assay [3] and in [14] was inactive. The activity change % (negative = inhibition) in assay [6] was 6.43% (inactive). In addition, the activation in [19] was -1.2% (inactive). The Potency entry in [9], in assay [18], in assay [10], in assay [20] and in assay [15] was “inactive” each time.

(Values after PubChem BioAssay (NCATS).)
